Assay [1] in a line: qHTS assay to identify small molecule antagonists of the estrogen related receptor (ERR) signaling pathway from Tox21 library - cell viability counter screen (AID 1224834). Also: nearly all actives have a fitted effect of over 30% in size. Also: potency is read from the fitted curve at half-maximal effect. The method, boiled down: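 Cytotoxicity of test substances is gauged in the same ERR cells used for the antagonist screen, after 17.5 h of compound treatment at 37 C, by CellTiter-Fluor fluorescence measured after 30 min.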

Assay [2] has as its target Luciferin 4-monooxygenase (Photinus pyralis) (UniProt P08659). The assay can be described thus: qHTS assay to identify small molecule inhibitors of firefly luciferase (AID 1224835). Also: nearly all actives have a fitted effect of over 25% in size. Also: potency is read from the fitted curve at half-maximal effect. The method in brief:
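Biochemical qHTS: compounds run as interplate titrations against purified firefly enzyme, with D-luciferin and ATP each at its KM concentration. Light output recorded by CCD imaging.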

Assay [3] in a line: qHTS assay to identify small molecule agonists of the constitutive androstane receptor (CAR) signaling pathway - cell viability counter screen (AID 1224836). Also: series mostly up to about 92 µM; nearly all actives have a fitted effect of over 45% in size. The method, boiled down:
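Fluorescence from CellTiter-Fluor indicates live cells after 23 h exposure. The human hepatoma line expresses hCAR and a CYP2B6-2.2kb reporter. Incubation medium contains 0.75 uM PK11195 (final).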
Background: Quantitative high-throughput screening tests each substance at several concentrations.

A short description of assay [4]: qHTS assay to identify small molecule antagonists of the constitutive androstane receptor (CAR) signaling pathway - cell viability counter screen (AID 1224837). Also: series mostly up to about 92 µM; nearly all actives have a fitted effect of over 45% in size. The method in brief: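 Multiplexed cytotoxicity read-out for the CAR antagonist screen: double-stable HepG2-CYP2B6-hCAR cells co-treated with 50 nM CITCO (final) and compound over 15 concentrations, incubated 23 hr, then assessed by CellTiter-Fluor fluorescence.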

The nature of assay [5]: qHTS assay to identify small molecule antagonists of the estrogen related receptor signaling pathway with the pleiotropic PPARgamma coactivator (PGC) from Tox21 10K library - cell viability counter screen (AID 1224840; active = well fitted cell-killing curve with a large enough effect in the repeat runs, not every such curve was filed as active; also: nearly all actives have a fitted effect of over 40% in size; also: potency is read from the fitted curve at half-maximal effect). The method, boiled down:
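Step one, plate 2,000 PGC/ERR cells per well; step two, incubate 6 h at 37 C/5% CO2; step three, pin-transfer compounds; step four, incubate 17.5 h; step five, add CellTiter-Fluor and read fluorescence after 30 min.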

Assay [6] can be described thus: qHTS assay to identify small molecule antagonists of the estrogen related receptor signaling pathway with the pleiotropic PPARgamma coactivator (PGC) from Tox21 10K library (AID 1224841; call rule not given here; also: actives are mostly falling curves and most rising ones were filed inactive; nearly all actives have a fitted effect of over 50% in size; also: potency is read from the fitted curve at half-maximal effect). The method in brief: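 Antagonism in this quantitative HTS is taken from loss of luciferase signal in PGC/ERR cells. Cells (2,000/well) are treated with compounds in DMSO after a 6 h settling period and read by One-Glo luminescence after 18 h.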

A short description of assay [7]: qHTS assay to identify small molecule agonists of the estrogen related receptor signaling pathway with the pleiotropic PPARgamma coactivator (PGC) from Tox21 10K library (AID 1224842). Also: nearly all actives have a fitted effect of over 15% in size. The method, boiled down:
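PGC/ERR reporter cell line, 2,000 cells per well, incubated 6 h at 37 C before 23 nL compound in DMSO was added. After 18 h at 37 C, One-Glo luminescence read following 30 min at room temperature.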

In assay [8] the target is Nuclear receptor subfamily 1 group I member 3 (Homo sapiens) (UniProt Q14994). The assay can be described thus: qHTS assay to identify small molecule antagonists of the constitutive androstane receptor (CAR) signaling pathway (AID 1224838). Also: nearly all actives have a fitted effect of over 40% in size. Also: potency is read from the fitted curve at half-maximal effect. The method, boiled down:
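Compounds were titrated across 15 concentrations onto HepG2 cells double-stably expressing hCAR and a CYP2B6-2.2kb reporter, together with 50 nM CITCO (final). After 24 h at 37 C, luciferase activity was measured by luminescence.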

Assay [9] has the same target. In words: qHTS assay to identify small molecule agonists of the constitutive androstane receptor (CAR) signaling pathway (AID 1224839). Also: nearly all actives have a fitted effect of over 15% in size. Also: potency is read from the fitted curve at half-maximal effect. The method in brief: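 Stable hCAR/CYP2B6-2.2kb HepG2 line in DMEM with 10% FBS; compounds (15 concentrations) and 0.75 uM PK11195 final, 24 h at 37 C/5% CO2, then ONE-Glo luminescence after 30 min.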

Results on 28 molecules are retold here after PubChem BioAssay (Tox21).

Each structure is given as a SMILES string. Several values for one entry are separate records, joined by “and”; a condition that tells them apart may be missing. Equal values may be shown once. Records with an inconclusive call do not appear. Where a structure was tested more than once in an assay, its records may differ in their call. Activity calls are given as the source filed them. Unless noted, calls follow the shape of the dose curve; as a rule, active = well fitted curve in the direction sought with a large enough effect in the repeat runs; inconclusive = weak or mixed curves; inactive = no such curve, though single readings can be large; an effect the other way counts as inactive or inconclusive.

Chain of Nuclear receptor subfamily 1 group I member 3 (Homo sapiens) (Q14994 whole entry, looked up): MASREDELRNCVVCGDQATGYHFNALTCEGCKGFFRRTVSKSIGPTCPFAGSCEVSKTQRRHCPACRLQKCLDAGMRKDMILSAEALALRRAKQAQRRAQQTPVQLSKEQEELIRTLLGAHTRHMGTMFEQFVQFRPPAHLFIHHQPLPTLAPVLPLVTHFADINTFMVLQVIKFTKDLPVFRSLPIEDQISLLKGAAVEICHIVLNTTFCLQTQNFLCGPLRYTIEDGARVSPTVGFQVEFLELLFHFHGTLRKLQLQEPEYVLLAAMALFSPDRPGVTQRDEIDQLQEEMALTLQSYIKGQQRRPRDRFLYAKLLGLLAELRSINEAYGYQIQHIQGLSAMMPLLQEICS
Chain of Luciferin 4-monooxygenase (Photinus pyralis) (P08659 whole entry, looked up): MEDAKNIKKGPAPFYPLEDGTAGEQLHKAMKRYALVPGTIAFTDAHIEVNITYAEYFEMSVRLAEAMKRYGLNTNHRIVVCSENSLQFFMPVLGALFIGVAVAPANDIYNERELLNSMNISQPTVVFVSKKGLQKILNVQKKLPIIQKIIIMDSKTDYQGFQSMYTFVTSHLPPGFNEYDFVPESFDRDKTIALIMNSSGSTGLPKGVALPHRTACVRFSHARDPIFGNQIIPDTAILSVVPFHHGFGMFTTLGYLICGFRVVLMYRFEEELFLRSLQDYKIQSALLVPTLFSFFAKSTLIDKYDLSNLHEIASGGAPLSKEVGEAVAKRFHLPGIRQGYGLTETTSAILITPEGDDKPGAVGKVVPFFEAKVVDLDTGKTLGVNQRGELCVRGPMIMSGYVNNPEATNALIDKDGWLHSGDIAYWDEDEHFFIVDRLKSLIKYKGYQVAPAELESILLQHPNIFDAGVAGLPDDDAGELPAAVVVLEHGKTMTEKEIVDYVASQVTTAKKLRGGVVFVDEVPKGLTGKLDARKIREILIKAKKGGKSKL

In the case of `CC(C)c1ccc(CO)cc1`, the Potency entry in assay [1], in assay [2], in [3], in assay [4], in assay [5] and in [6] was “inactive” throughout. Also, in assay [7], the Potency result was “inactive”.
As for `Nc1ccc(-c2ccccc2)cc1`, the Potency is 8.87 µM (active) and inactive in [1]; 57.9 µM (active) and 63.3 µM (active) in assay [2]; 30.6 µM (active) in [9]. In addition, the Potency result in [3], in assay [4], in assay [8] and in assay [5] was “inactive” each time.
Take `CCC(=O)O[C@H]1CC[C@H]2[C@@H]3CCC4=CC(=O)CC[C@]4(C)[C@H]3CC[C@]12C`: the Potency entry in [1], in assay [2], in [3], in assay [4], in assay [8] and in assay [9] was “inactive” throughout. Also, the Potency result in assay [5] was “inactive”.
As for `CCOC(=O)C(C)OC(=O)c1cc(Oc2ccc(C(F)(F)F)cc2Cl)ccc1[N+](=O)[O-]` (stereo not given), the Potency entry in assay [1], in [2], in assay [3], in assay [4], in assay [8] and in assay [5] was “inactive” each time. Besides, the Potency entry in [7] is “inactive”. For the same molecule, the Potency is 54.2 µM (active) and inactive in assay [9]; 24.2 µM (active) in assay [6].
On to `CNC(=O)N(C)c1nnc(C(C)(C)C)s1`, for which the Potency entry in assay [1], in assay [2], in assay [3], in assay [4], in assay [8] and in assay [9] was “inactive” each time. In addition, in assay [5], the Potency entry was “inactive”.
Regarding `CC(C)Oc1cc(-n2nc(C(C)(C)C)oc2=O)c(Cl)cc1Cl`, the Potency entry in assay [1], in assay [2], in [3], in assay [4], in assay [8] and in assay [5] was “inactive” throughout. The Potency in assay [9] is 60.3 µM (active) and 61.1 µM (active).
On to `C=CCN(CC=C)C(=O)C(Cl)Cl`, for which the Potency entry in [1], in [2], in assay [3], in assay [4], in assay [8] and in assay [9] was “inactive” throughout. In assay [5], the Potency result was “inactive”.
`CCCCNC(=O)n1c(NC(=O)OC)nc2ccccc21`: the Potency result in assay [1], in [3], in assay [4], in [8] and in assay [5] was “inactive” throughout. Besides, the Potency is 63 µM (active) in assay [2] and 54.2 µM (active) in assay [9].
Turning to `CCCCCCCCC(=O)NCc1ccc(O)c(OC)c1`, the Potency result in [1], in assay [2], in assay [3], in [4], in assay [8] and in [9] was “inactive” throughout. The Potency entry in [5] is “inactive”.
Regarding `Nc1ccncc1`, the Potency result in assay [1], in assay [2], in [3], in [4], in [8] and in [9] was “inactive” throughout. Also, the Potency result in assay [5] is “inactive”.
For the molecule `Nc1cccnc1`, the Potency entry in [1], in assay [2], in assay [3], in assay [4], in assay [8] and in [9] was “inactive” throughout. In addition, in assay [5], the Potency entry was “inactive”.
`CCOc1cc(C=O)ccc1O`: the Potency entry in assay [1], in assay [2], in assay [3], in [4], in assay [8] and in assay [9] was “inactive” throughout. The Potency entry in assay [5] was “inactive”.
For `COP(=S)(OC)Oc1cc(Cl)c(Cl)cc1Cl`, the Potency entry in [1], in assay [2], in assay [3], in assay [4], in [8] and in assay [5] was “inactive” throughout. The Potency in assay [9] was 54.1 µM (active).
Turning to `O=[N+]([O-])c1c(Cl)c(Cl)c(Cl)c(Cl)c1Cl`, the Potency entry in assay [1], in assay [2], in assay [3], in assay [4], in assay [8] and in [5] was “inactive” each time.
For the molecule `Cc1c(COC(=O)[C@@H]2[C@H](/C=C(\Cl)C(F)(F)F)C2(C)C)cccc1-c1ccccc1`, the Potency entry in assay [2], in assay [3], in [4], in [9] and in [5] was “inactive” in each case. The Potency in assay [8] was 53.2 µM (active) and inactive.
Take `S=C1NCCN1`: the Potency result in assay [1], in assay [3], in [4] and in [5] was “inactive” each time.
Consider `C=CCc1ccc(OC)cc1`, for which the Potency result in assay [1], in assay [2], in [4], in assay [8], in assay [9] and in assay [5] was “inactive” throughout.
`C=CC(=O)OCCO`: the Potency result in assay [2], in assay [3], in assay [4], in assay [8], in [9] and in assay [5] was “inactive” throughout.
In the case of `C#CCOS(=O)OC1CCCCC1Oc1ccc(C(C)(C)C)cc1` (stereo not given), the Potency in assay [1] is 4.33 µM (active); in assay [9], “inactive and 5.45 µM (active)”; in assay [6], 3.86 µM (active) and 3.06 µM (active). In addition, the Potency result in assay [8], in [5] and in [7] was “inactive” each time.
As to `COC(=O)c1sccc1S(=O)(=O)NC(=O)Nc1nc(C)nc(OC)n1`, the Potency entry in [1], in assay [2], in assay [4], in assay [8], in [9] and in assay [5] was “inactive” each time.
On to `CCCCCc1cc(O)cc(O)c1`, for which the Potency was 54.5 µM (active) in [1]; 63.6 µM (active) and 39.9 µM (active) in assay [2]; 54.5 µM (active) in assay [9]; “inactive and 48.6 µM (active)” in assay [5]. The Potency result in assay [3] and in assay [8] was “inactive” throughout.
For the molecule `C[C@]12CCC(=O)C(O)=C1CC[C@@H]1[C@@H]2CC[C@]2(C)C(=O)CC[C@@H]12`, the Potency result in [1], in [2], in assay [4], in [8], in assay [9] and in assay [5] was “inactive” throughout. Moreover, the Potency result in [6] and in [7] was “inactive” each time.
For `Clc1nc(Cl)nc(Cl)n1`, the Potency result in assay [1], in assay [3], in assay [4], in [8], in [9] and in [5] was “inactive” throughout.
In the case of `Oc1cc(Cl)ccc1Oc1ccc(Cl)cc1Cl`, the Potency was 24.9 µM (active) and 29.8 µM (active) in assay [1]; 55.8 µM (active) and inactive in assay [8]; 24.9 µM (active) in assay [5]; 33.2 µM (active) in assay [6]. Also, the Potency entry in [2], in assay [9] and in [7] was “inactive” throughout.
Consider `O=[N+]([O-])c1cccc2ccccc12`, for which the Potency result in [1], in assay [2], in [4], in assay [8], in assay [9] and in assay [5] was “inactive” each time. Further, the Potency result in assay [6] and in assay [7] was “inactive” each time.
As to `C[C@]12CCC(=O)C[C@@H]1CC[C@@H]1[C@@H]2CC[C@]2(C)[C@@H](O)CC[C@@H]12`, the Potency in assay [1] is 48 µM (active) and inactive. Moreover, the Potency result in assay [3], in assay [4] and in [5] was “inactive” in each case.
Consider `Cc1cc(C)cc(C)c1`, for which the Potency entry in assay [1], in [2], in [4] and in assay [5] was “inactive” throughout.
As for `CCN(N=O)C(N)=O`, the Potency entry in assay [1], in assay [2], in [4] and in [5] was “inactive” throughout.
